Measured values as given in PubChem BioAssay AID1347072 (National Center for Advancing Translational Sciences (NCATS), 2019).
In all, about 44,000 compounds went through this assay and fewer than 10 were called active. Not shown: some 2% with an inconclusive outcome. Calls come from the whole dose curve; as a rule, active = well fitted curve in the direction sought with a large enough effect; inconclusive = small, poorly fitted or top-dose-only effect, or another doubt; inactive = no such curve, though single readings can be large or run the other way. These entries were drawn from the full list.

target: Galactokinase (Homo sapiens) (UniProt P51570); experiment: qHTS Assay for Inhibitors of Human Galactokinase (GALK): NCGC Sytravon Library Screen; settings: recombinant GALK, Kinase-Glo ATP luminescence, 1 h; series mostly up to 57.5 µM
Text: Inherited deficiency of galactose-1-phosphate uridyltransferase (GALT) can result in a potentially lethal disorder called Classic Galactosemia (OMIM 230400). Several lines of evidence indicate that an elevated level of galactose-1-phosphate (gal-1-p), the product of galactokinase (GALK), is a major, if not sole, pathogenic mechanism in patients with classic galactosemia. Therefore, finding inhibitors of GALK is a potential novel therapy for this inherent metabolic disease and is the long term goal of this project. This screen is run against the NCGC Sytravon compound library collection. GALK (provided by Kent Lai) was assayed using ATP and D-(+)-Galactose (Sigma-Aldrich cat# G0750) as substrates. Promega Kinase-Glo Plus technology was used to detect kinase activity. Reactions with and without GALK were used as negative and positive controls together with Protein Tyrosine Phosphatase CD45 inhibitor (EMD Bioscience cat# 540215) which is shown to inhibit GALK activity. Decrease in activity corresponds to inhibition of the enzyme is the desired outcome for this assay. NIH Molecular Libraries Probe Production Network [MLPCN] NIH Chemical Genomics Center [NCGC] Grant: R03 MH085689-01 PI Name: Kent Lai Ph.D., University of Utah
NCGC Assay Protocol Summary: Three uL/well of ATP-buffer solution (35 uM ATP, 20mM HEPES pH8.0, 5 mM MgCl2, 60 mM NaCl, 1 mM DTT, 0.01% BSA final concentration) was dispensed into 1536-well, assay plates (Greiner, solid white medium-binding plates) with Aurora Discovery BioRAPTR Flying Reagent Dispenser (FRD; Beckton-Dickenson). Compound solution (23 nL) was transferred to the assay plate using the Kalypsys 1536-pin tool. One uL/well GALK-galactose solution (5 nM GALK, 100 uM galactose, 20 mM HEPES pH8.0, 5 mM MgCl2, 60 mM NaCl, 1 mM DTT, 0.01% BSA final concentration) was then added using the FRD yielding a total kinase reaction volume of 4 uL/ well. After 1 hour of room temperature incubation, 4 uL Kinase-Glo Plus reagent was added for a final assay volume of 8 uL/ well. Luminescence was detected with the ViewLux plate reader (Perkin Elmer, Waltham, MA) after 10 min incubation using a 1 sec exposure time and 2x binning.

Chain of Galactokinase (Homo sapiens) (P51570 whole entry, looked up): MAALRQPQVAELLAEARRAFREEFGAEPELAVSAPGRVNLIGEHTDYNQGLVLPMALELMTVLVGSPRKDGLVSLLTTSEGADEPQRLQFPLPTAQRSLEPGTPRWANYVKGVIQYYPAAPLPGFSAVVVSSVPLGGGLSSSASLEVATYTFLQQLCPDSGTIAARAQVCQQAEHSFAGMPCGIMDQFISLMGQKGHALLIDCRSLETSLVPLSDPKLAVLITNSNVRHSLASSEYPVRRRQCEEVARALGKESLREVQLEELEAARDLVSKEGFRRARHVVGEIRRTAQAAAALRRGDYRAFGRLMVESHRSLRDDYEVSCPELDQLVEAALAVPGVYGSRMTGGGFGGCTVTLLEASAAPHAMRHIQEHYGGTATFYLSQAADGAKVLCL

outcome, inactive:
O=S(=O)(NCC(c1ccco1)N1CCOCC1)c1cc(F)ccc1F (configuration not stated)
COc1ccc(-c2nc(C)c(CCNC(=O)c3ccc(C(F)(F)F)cc3)s2)cc1OC
CCOC(=O)c1cccc(NC(=O)C(Cc2ccccc2)NS(=O)(=O)c2cccc3nsnc23)c1 (configuration not stated)
Cc1ccccc1Nc1nn2c(=O)c3ccc(C(=O)NCCc4ccc(Cl)cc4)cc3nc2s1
CCOc1ccc(C(=O)N2CCN(CCc3ccccn3)CC2)cc1
COc1ccccc1CNCc1ccc(C(=O)O)s1
COc1ccccc1CNC(=O)c1ccccc1NC(=O)c1nsc2ccccc12
Cc1sc2ncn(CC(=O)N3CCN(c4ccc(F)cc4)CC3)c(=O)c2c1S(=O)(=O)N1CCN(c2ncccn2)CC1
COc1ccc(OC)c(NC(=O)/C=C/c2ccc(C)o2)c1
Cc1ccc(CNC(=O)CCC(=O)N2Cc3ccccc3Oc3ncccc32)cc1
Cc1nn(CC(=O)NCCc2ccccc2)c(=O)c2c1sc1ccccc12
COc1ccc(OC)c(NC(=O)CN2CCCN(Cc3cc(C)ccc3C)S2(=O)=O)c1
O=C(NCCCN1CCN(c2cccc(Cl)c2)CC1)c1nnc(Cc2ccc(F)cc2Cl)o1
CC1=C(c2ccc(C)c(C)c2)S(=O)(=O)NC1=NCc1ccccc1Cl
COc1ccc(S(=O)(=O)NCCc2cc3ccc(C)c(C)c3[nH]c2=O)cc1
CCc1cccc(C)c1Nc1c(-c2ccc(N(C)C)cc2)nc2ncccn12
COc1ccc(NC(=O)Cn2c(=O)n(Cc3ccc(C(=O)NCc4ccccc4Cl)cc3)c(=O)c3ccccc32)cc1
CCC(=O)Nc1ccc2nc(SCC(=O)N3CCc4ccccc43)sc2c1
Cc1ccc(-n2c3nc(=O)[nH]c(=O)c-3cc3c(Cl)cccc32)cc1
Cc1ccc(SCC(=O)Nc2ccc3oc(-c4ccccc4C)nc3c2)cc1
COc1ccc(NC(=O)CSc2nc3ccccc3n2CC(=O)N2CCCCC2C)cc1 (configuration not stated)
CCOc1ccc(CCNC(=O)CSc2cc(=O)n(C)c3ccc(Cl)cc23)cc1OCC
O=C(Cn1c(=O)n(Cc2ccccc2)c(=O)c2sc3ccccc3c21)Nc1ccccc1F
Cc1cccc2c(=O)cc(CSc3ccccc3NC(=O)C(C)C)[nH]c12
COc1cc(OC)c(OC)cc1/C=C/c1nc2cc3ccccc3cc2c(=O)n1-c1ccc(F)c(Cl)c1
Cc1ccc(C(=O)Nc2nc(-c3ccccc3)ns2)cc1
Cc1ccc(C)c(Cn2c(=O)n(CCC(=O)NCc3ccc4c(c3)OCO4)c(=O)c3sccc32)c1
Cc1ccc(CNS(=O)(=O)c2ccc(C(=O)N(C)C)s2)cc1
O=C(NCc1ccc2c(c1)CCN2C(=O)c1ccccc1)Nc1cc(F)ccc1F
CN(C(=O)CSc1nc2ccccc2n1Cc1ccccc1C#N)c1ccccc1
CCCn1c2ccccc2c2cnn(CC(=O)NCC3CCN(Cc4ccc(C)cc4)CC3)c(=O)c21
COc1ccc(-c2noc(CSc3nnc(-c4ccccc4)n3-c3ccc(F)cc3)n2)c(OC)c1
Cc1nnc(NC(=O)CSc2nc3c([nH]c4ccccc43)c(=O)n2-c2cccc(Cl)c2)s1
CCOc1ccc(CCNC(=O)c2cc3c(=O)n(C)c4ccccc4c3n2C)cc1
O=C(CSc1nc2c(c(=O)[nH]1)CN(Cc1ccc(F)cc1)CC2)Nc1ccccc1Cl
O=C(Cc1ccc(Cl)cc1)NCC(c1cccs1)S(=O)(=O)c1ccc(Cl)cc1 (configuration not stated)
O=C(Nc1ccc(Br)cc1)c1ccc(Br)c(S(=O)(=O)NCc2ccccc2)c1
Cc1ccc(-c2cn3c(n2)sc2cc(C(=O)NCc4cccs4)ccc23)c(C)c1
CCc1ccccc1NC(=O)c1ccc(F)c(S(=O)(=O)NC2CCCCCC2)c1
CCc1cccc(NC(=O)CSc2nccn2C)c1
COc1ccc(CCNc2ncnc3c2cnn3-c2ccc(C)cc2)cc1
Cc1cccc(-c2nc(SCc3ccc(Br)cc3)n3[nH]c(=O)cc3n2)c1
CC(CCCc1ccccc1)NC(=O)c1nn(-c2ccc(Cl)cc2)nc1CO (configuration not stated)
COc1ccc(CNc2nc(-c3ccc(Cl)cc3)cc(C(F)(F)F)n2)cc1
CCn1cc(CCC(=O)NCc2ccc(F)cc2)c2ccccc21
CCN(c1ccc(Cl)cc1)S(=O)(=O)c1nnc(NC(=O)c2ccco2)s1
CCc1nn(CC(=O)Nc2cccc(C)c2C)c(=O)c2cc3sccc3n12
Cc1c(Cl)cccc1NC(=O)C1CCCN(C(=O)c2cnn(-c3ccccc3)c2-n2cccc2)C1 (configuration not stated)
CCc1ccccc1OCCSc1nc(-c2cccs2)nc2cc(=O)[nH]n12
COc1ccc2cc(-c3nc(Cl)c4c5c(sc4n3)CC(C)CC5)c(=O)oc2c1 (configuration not stated)
Cc1ccc2cccc(NC(=O)C(C)Oc3ccc(C)c(C)c3)c2n1 (configuration not stated)
CCCCc1nn2c(=O)cc(COC(=O)c3ccccc3NC(=O)C(C)(C)C)nc2s1
O=C(CSc1nc(=O)[nH]c2c1CCCC2)Nc1cc(C(F)(F)F)ccc1Cl
CC(NC(=O)c1cc2c(=O)n3ccccc3nc2n(C(C)C)c1=N)c1ccccc1 (configuration not stated)
COc1ccccc1CNS(=O)(=O)c1cc(Br)cc2c1N(C(C)=O)C(C)C2 (configuration not stated)
Cn1c(=O)cc(OCC(=O)N2CCN(c3ccccc3F)CC2)c2ccccc21
COc1ccc(CNC(=O)CCc2c(C)nn(-c3ccc(N4CCCC4)nn3)c2C)cc1
O=S(=O)(NCCS(=O)(=O)N1CCN(c2ccccc2)CC1)c1ccc(Cl)cc1
CCCN1CCN(CCCNC(=O)c2ccc3nc(Cc4ccccc4)oc3c2)CC1
CCN(Cc1ccccc1)C(=O)c1cn(-c2cccc(OC)c2)c(=O)c2ccccc12
COc1ccc(NS(=O)(=O)c2cc3c4c(c2)CC(=O)N4CCC3)cc1Cl
CC(=O)N1CCCc2ccc(NS(=O)(=O)c3ccc(F)cc3F)cc21
